A selection: hits, their analogues and other compounds. The true share with any hit is near 3.1%.
14-3-3 Bad PPI: inhibitors of 14-3-3 zeta/Bad binding, primary screen, biochemical, TR-FRET, bovine 14-3-3 zeta; 14-3-3 protein zeta/delta (Bos taurus), P63103; TR-FRET 14-3-3zeta/Dy647-pBad peptide displacement, 1 h; inhibition, % at 21.7 µM; hit rate 0.71% among 220,000; AID 781, 2007;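 active means inhibition above about 70%, limit read from the data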;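 further: 0% = full 14-3-3 plus peptide FRET controls and 100% = background without 14-3-3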
Target sequence (P63103 whole entry, looked up): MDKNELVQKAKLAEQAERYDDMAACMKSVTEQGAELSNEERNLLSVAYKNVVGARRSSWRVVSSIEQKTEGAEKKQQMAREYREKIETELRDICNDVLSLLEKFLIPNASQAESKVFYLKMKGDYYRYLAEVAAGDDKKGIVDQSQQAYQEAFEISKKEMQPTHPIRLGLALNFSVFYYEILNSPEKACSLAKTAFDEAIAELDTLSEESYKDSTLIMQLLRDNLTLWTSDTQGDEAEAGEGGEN
Mcl1-Bid inh: Mcl-1/Bid binding inhibitors, primary screen, biochemical, TR-FRET, 1536-well; inhibition, % at 21.7 µM; Induced myeloid leukemia cell differentiation protein Mcl-1 (Homo sapiens), Q07820; hit rate 0.97% among 220,000; TR-FRET Mcl-1/Bid-Dy647 peptide binding;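 active means compounds that cut the binding signal by more than half at the single screening dose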;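 further: His-tagged Mcl-1 with europium anti-His antibody binding Bid BH3 peptide; 0% = Mcl-1 plus peptide wells and 100% = peptide-only wells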
Bim-Mcl-1: inhibitors of Bim peptide binding to Mcl-1, primary screen, biochemical, bead-based flow cytometry, multiplex | Bim peptide-Mcl-1 binding | inhibition, % at 10 µM | hit rate 0.1% among 190,000 | AID 1009, 2008; in the data active means inhibition above about 40%;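 further: 0% = no compound tracer wells and 100% = peptide blocker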
p47phox inh: p47phox/p22phox peptide binding inhibitors, primary screen, biochemical, uHTS, NADPH oxidase regulatory subunit. inhibition, % at 24.7 µM. fluorescence polarization, 2 h. hit rate 0.53% among 220,000;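 active means inhibition above about 30%, limit read from the data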;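 further: 0% = p47phox with labelled peptide and 100% = labelled peptide alone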
Mcl1 Noxa PPI: Mcl-1/Noxa binding inhibitors, primary screen, biochemical, TR-FRET, 1536-well; Induced myeloid leukemia cell differentiation protein Mcl-1 (Homo sapiens), Q07820; TR-FRET Mcl-1/Noxa peptide binding, 2 h; inhibition, % at 21.7 µM; hit rate 1.5% among 220,000; AID 1022, 2008;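 active means compounds that cut the protein-peptide binding signal by more than 50% relative to plate controls in a single-dose test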;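 further: His-tagged Mcl-1 with rhodamine Noxa BH3 peptide and terbium anti-His antibody; 0% = Mcl-1 plus Noxa peptide wells and 100% = peptide-only wells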
* marks the source's active call; other numbers are inactive results; . = no result given; [ ] = dose if it differs, or a comment.

SMILES	14-3-3 Bad PPI	Mcl1-Bid inh	Bim-Mcl-1	p47phox inh	Mcl1 Noxa PPI
Cc1ncc([N+](=O)[O-])n1CC(=O)NC1CCCCCC1	-4.0	-3.4	-1.0	-2.7	13.2
Cc1ccc[n+](CC(=O)Nc2nc3ccccc3s2)c1	0.5	-4.3	0.0	-8.9	-14.4
CCOc1cccc2cc(-c3nnc(NCc4ccco4)s3)c(=O)oc12	10.2	28.6	0.0	-41.3	63.8*
COc1cc2nc(SCc3ccc(Cl)cc3Cl)n(Cc3cccs3)c(=N)c2cc1OC	-14.0	-36.7	0.0	-50.4	-47.4
Cc1cccc(C)c1N1C(=O)[C@@H]2C(c3ccccc3Cl)=NO[C@@H]2C1=O	-3.1	-12.0	.	-0.8	-7.8
Cc1nc2cc3ccccc3cc2c(=O)[nH]1	-3.5	-3.0	0.0	-6.1	11.6
COC(=O)c1cc(NC(=O)C2CC(=O)NC(=NCc3ccc(OC)cc3)S2)cc(C(=O)OC)c1 (stereo not drawn)	-0.7	-7.0	0.0	-17.6	-17.0
CCOc1ccc(NC(N)=O)cc1OCC	5.7	-60.3	-1.0	-9.9	-9.4
Cc1nc(N2N=C(c3ccc(Cl)cc3)CC2c2ccco2)sc1C(=O)N(C)C (stereo not drawn)	-7.7	-22.5	0.0	-16.0	24.2
CC1CCc2sc(C(=O)N/N=C/c3ccc([N+](=O)[O-])cc3)cc2C1 (stereo not drawn)	51.9	45.5	-1.0	5.1	14.3
CCOc1ccccc1NC(=S)N(CCC(C)C)C1CCN(C(C)=O)CC1	-7.1	-25.7	-2.0	2.7	5.8
Fc1cccc(CN2CCCCCCC2)c1	78.3*	41.9	-5.0	-8.4	33.0
Cc1ccc(/C=N/n2c(-c3cccnc3)n[nH]c2=S)s1	-7.2	-47.2	0.0	2.9	51.0*
Cc1ccc(C(=O)Nc2nnc(CC(=O)N/N=C/c3ccncc3)s2)cc1	5.6	16.8	-2.0	14.9	63.2*
O=C(CN1CCN(C2CCCCC2)CC1)Nc1ccccc1-c1ccccc1	83.1*	44.1	0.0	1.4	8.0
CC/C(=C\C1CCCCC1)C(NP(=O)(c1ccccc1)c1ccccc1)c1ccccc1 (stereo not drawn)	-6.2	9.3	-1.0	-10.6	18.8
O=C(Nc1ccc(OC(F)F)cc1)c1ncc(Cl)c(Cl)c1Cl	98.2*	5.1	0.0	-10.4	0.5
S=c1[nH]nc(-c2cccnc2)n1/N=C/c1ccc(Br)s1	7.8	-29.3	-3.0	12.3	41.1
O=C(/C=C/c1cn(-c2ccccc2)nc1-c1cccnc1)NCCN1CCOCC1	85.1*	-19.6	0.0	0.5	-5.4
COc1ccc(C2C(C#N)=C(N)OC3=C2C(=O)CCC3)cc1OC (stereo not drawn)	-1.1	70.0*	-3.0	-2.1	-4.1
Cn1c(N)c(C(=O)COC(=O)c2cc(-c3ccco3)nc3ccccc23)c(=O)n(C)c1=O	7.7	25.7	7.0	-26.3	86.7*
Fc1ccc(CCNC(=S)Nc2ccc(F)c(Cl)c2)cc1	-13.4	-65.8	0.0	1.0	10.6
O=C(CSc1nc2ncccc2[nH]1)c1ccc2c(c1)OCO2	12.1	1.8	.	-3.7	9.2
COc1ccc(C2=NN(c3nc(-c4ccccc4)c(CC(=O)O)s3)C(c3ccco3)C2)cc1 (stereo not drawn)	-21.9	-125.2	0.0	-133.8	85.1*
CCC1(C)Cc2ccccc2/C(=C/C(=O)N2CCCCC2)N1 (stereo not drawn)	77.0*	-83.8	-1.0	-1.1	9.2
CC(=O)n1cc(C(C[N+](=O)[O-])SCCN)c2ccccc21 (stereo not drawn)	41.9	53.2*	-8.0	-4.7	52.8*
Cc1cc(=O)[nH]c(-c2ccc(C(F)(F)F)cc2)n1	-10.7	-11.5	.	-9.1	10.2
C/C(=N\NC(=O)CSc1nc(C)cc(C)n1)c1ccc([N+](=O)[O-])cc1	-1.9	8.9	.	-3.5	9.3
CCCCCCCCCCOC(=O)c1csc2nnsc12	-9.7	-8.0	-3.0	-15.0	1.8
CC1CCc2cc(F)ccc2N1C(=O)CCC(=O)O (stereo not drawn)	-5.4	1.3	0.0	-0.9	-8.7

Screening data (PubChem BioAssay)
